The record followed here is ChEMBL document CHEMBL3433997, “St. Jude Leishmania screening dataset” (2016).

For one experiment, the target named is Solute carrier family 2, facilitated glucose transporter member 1 (Homo sapiens) (UniProt P11166). The experiment can be described thus: ST_JUDE_LEISH: Cytotoxicity at 2uM final concentration against transgenic Leishmania Mexicana promastigotes LmGLUT1 that are glucose transport deficient and complemented with the human glucose transporter GLUT1. Activity is measured by DNA content using SYBR green in vitro. It counts as functional.
Chain of Solute carrier family 2, facilitated glucose transporter member 1 (Homo sapiens) (P11166 whole entry): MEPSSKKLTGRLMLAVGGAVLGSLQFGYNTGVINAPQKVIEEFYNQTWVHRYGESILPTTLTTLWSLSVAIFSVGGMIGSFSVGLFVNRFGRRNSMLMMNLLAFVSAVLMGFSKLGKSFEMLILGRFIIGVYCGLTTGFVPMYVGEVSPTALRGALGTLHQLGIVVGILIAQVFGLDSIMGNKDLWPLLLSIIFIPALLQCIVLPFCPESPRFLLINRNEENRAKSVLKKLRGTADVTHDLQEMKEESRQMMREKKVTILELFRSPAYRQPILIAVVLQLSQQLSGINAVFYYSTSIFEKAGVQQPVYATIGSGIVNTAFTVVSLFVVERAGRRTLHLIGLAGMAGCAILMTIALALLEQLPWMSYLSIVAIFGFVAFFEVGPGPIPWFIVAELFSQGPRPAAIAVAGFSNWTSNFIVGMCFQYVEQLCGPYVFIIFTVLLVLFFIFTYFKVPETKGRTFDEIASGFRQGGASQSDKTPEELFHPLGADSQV
Turning to `COc1ccc(-c2cccc(NC(=O)c3ccc(F)cc3)c2)cc1CN1CCCN(C)CC1`, the inhibition worked out at 11.2%.
Still for that read-out and setting: as for `COc1cccc(Nc2c(C(N)=O)cnc3ccc(-c4ccc([S+](C)[O-])cc4)cc23)c1` (stereo not given), the figure is 2.64%; as for `CCOC(=O)c1ccc(NC(=O)NCCCC2CCCN(CCCCCNC(=O)/C=C/c3ccc(Cl)c(Cl)c3)C2)cc1` (stereo not given), 1.46%; as for `CN(C)Cc1cccc(-c2ccc(NC(=O)c3ccc4c(=O)n(CCN5CCCCC5)cnc4c3)cc2)c1`, 3.67%.
In the case of `CC=CC1CCNC(C(O)c2ccnc3ccc(OC)cc23)C1` (stereo not given), the inhibition stood at 2.16%.
Same read-out and setting: with `CN1CCC(C(=O)Nc2ccc(-c3ccc(-c4nc5ccccc5[nH]4)s3)cc2)CC1` the figure was 0.79%; with `CCC(C)c1ccc(NC(=O)Nc2ccc(Cn3ncc(N4CCCNCC4)c(Cl)c3=O)cc2)cc1` (stereo not given), 3.78%.
Same read-out and setting: with `O=C(Nc1nc(-c2cc(F)ccc2F)cs1)c1cncc(Br)c1` the figure was 4.6%; with `OC1(c2ccccc2)CCN(Cc2cccc(-c3c[nH]c4nc(NC5CCCC5)ncc34)c2)C1` (stereo not given), 3.82%.
Turning to `COc1ccc(CN(C)CC(O)COc2ccc(NC(=O)c3cccc4c(=O)c5cccc(OC)c5[nH]c34)cc2)cc1OC` (stereo not given), the inhibition came out at 7.62%.
Still for that read-out and setting: as for `Cc1ccc(-c2ccc(Cl)cc2Oc2cnc(N)nc2N)o1`, the figure is 1.95%; as for `c1csc(-c2ccc3c(c2)CC(NCc2c[nH]c4cnccc24)C3)c1` (stereo not given), 4.86%; as for `N=C(N)NN=CC(=O)Nc1ccc(Br)cc1`, -1.7%.
`O=C(CCOc1ccccc1)NCC1CCCO1` (stereo not given): the inhibition stood at 1.87%.
As for `Cc1cc(N[C@@H](CC(C)C)C(=O)NCCCOC(C)C)nc(NCCc2ccc(F)cc2)n1`, the inhibition came to 2.71%.
In the case of `CC(C)Sc1ccc(Cl)cc1CON1C(=N)N=C(N)NC1(C)C`, the inhibition was 2.72%.
As to `CC(C)c1ccc(NC(=O)c2cccc(CN3CCCN(Cc4cccc(C#N)c4)CC3)c2)cc1`, the inhibition was 6.55%.
Still for that read-out and setting: with `Cc1cc(N[C@@H](Cc2ccccc2)C(=O)Nc2ccccc2)nc(NCCc2ccccc2)n1` the figure was 3.8%.
On the same count and under the same terms, with `Cc1ccc(O)c(CN2CCCC(COC(c3ccc(F)cc3)c3ccc(F)cc3)C2)c1` (stereo not given) the figure was 2.33%; with `CC(CN(C)C)C(=O)Nc1cccc(-c2ccc(-c3nc4ccccc4[nH]3)s2)c1` (stereo not given), 9.63%; with `COc1ccc2ccccc2c1C=NN=c1cc(C)[nH]c2cc(C(F)(F)F)ccc12`, 10.2%.
Same read-out and setting: as for `CC1CCCCC1N(C)C1CCN(CCCNC(=O)C=Cc2ccc(Cl)cc2Cl)CC1` (stereo not given), the figure is -1.12%; as for `Cc1nc(C)c(-c2ccc(Oc3ccc(OC(F)(F)F)cc3)cc2)c(O)c1I`, -0.28%.
For `CCCCCOc1ccc(C(=NC)N(CCCCC)CCCCC)c2ccccc12`, the inhibition is 5.37%.
With `O=C(Nc1ccc(-c2csc(-c3nc4ccccc4[nH]3)c2)cc1)Nc1ccc(Cl)c(Cl)c1`, the inhibition stood at 1.35%.
Consider `N=C(N)NN=Cc1cc([N+](=O)[O-])ccc1Sc1ccccc1CO`, for which the inhibition stood at 1.08%.
The same measure, in the same setting: as for `N#Cc1ccc2c(c1)CN(CCCCNC(=O)c1ccc(-c3ccccc3)cc1)CC2`, the figure is 3.14%.
On the same count and under the same terms, as for `NS(=O)(=O)c1cccc(Br)c1`, the figure is 2.38%; as for `Cc1cccc(CC2CC(=O)N(c3ccc([N+](=O)[O-])cc3)C2=O)c1` (stereo not given), 7.63%.
On the same count and under the same terms, with `Fc1ccc(Nc2ccnc3cc(-c4ccc(CNCCN5CCOCC5)o4)ccc23)c(Cl)c1` the figure was 2.04%.
As to `CC1(C)CCCC(=Cc2ccc(Br)cc2)C1(O)Cn1ccnc1` (stereo not given), the inhibition is 27.9%.
Regarding `O=C(/C=C/c1ccc(Cl)c(Cl)c1)NCCCCN1CCC(c2c[nH]c3ccccc23)CC1`, the inhibition is -2.39%.
Same read-out and setting: as for `CC(C)C1=C[C@H]2C[C@]3(C4OCCO4)[C@@H]4CC[C@@H](C)[C@H]4C[C@@]2(COCc2cccc(C#N)c2)[C@]13C(=O)OC(c1ccccc1)c1ccccc1`, the figure is 4.12%.
The same measure, in the same setting: with `CC(C)Cn1c(Sc2ccc(C#N)c([N+](=O)[O-])c2)nnc1-c1cccs1` the figure was 1.53%.
As for `CO/C(=C\C=C\c1cc2cc(Cl)c(Cl)cc2[nH]1)C(=O)NCCCN1CCN(C2CCCCC2)CC1`, the inhibition stood at 8.66%.
Still for that read-out and setting: as for `COc1cccc(NC(=O)NC2CCN(c3ccnc(Nc4cc(OC)c(OC)c(OC)c4)n3)C2)c1` (stereo not given), the figure is 1.18%; as for `Cc1cccc(/C=C/C(=O)NC2CCC(N3CCC(c4ccccc4C)CC3)CC2)c1` (stereo not given), -2.65%.
As for `O=C(Nc1ccc(-c2cccc(-c3nc4cc(F)ccc4[nH]3)c2)cc1)c1ccncc1`, the inhibition is 13.9%.
As for `CCc1ccc(CN2CCC(CNC(=O)c3cc(-c4ccccc4F)cs3)C2)cc1` (stereo not given), the inhibition was 1.55%.
The same measure, in the same setting: with `CCn1c2ccccc2c2cc(Cc3cnc(N)nc3N)ccc21` the figure was 9.49%.

The target of another experiment is Hexose transporter 1 (Plasmodium falciparum) (UniProt O97467). The experiment can be described thus: ST_JUDE_LEISH: Cytotoxicity at 2uM final concentration against transgenic Leishmania Mexicana promastigotes LmPfHT that are glucose transport deficient and complemented with the Plasmodium falciparum hexose transporter. Activity is measured by DNA content using SYBR green in vitro. It counts as functional.
For `COc1ccc(-c2cccc(NC(=O)c3ccc(F)cc3)c2)cc1CN1CCCN(C)CC1`, the inhibition came out at 9.38%.
With `COc1cccc(Nc2c(C(N)=O)cnc3ccc(-c4ccc([S+](C)[O-])cc4)cc23)c1` (stereo not given), the inhibition came to 4.5%.
On the same count and under the same terms, with `CCOC(=O)c1ccc(NC(=O)NCCCC2CCCN(CCCCCNC(=O)/C=C/c3ccc(Cl)c(Cl)c3)C2)cc1` (stereo not given) the figure was 1.66%.
With `CN(C)Cc1cccc(-c2ccc(NC(=O)c3ccc4c(=O)n(CCN5CCCCC5)cnc4c3)cc2)c1`, the inhibition was found to be 3.74%.
On to `CC=CC1CCNC(C(O)c2ccnc3ccc(OC)cc23)C1` (stereo not given), for which the inhibition was found to be 2.5%.
For the molecule `CN1CCC(C(=O)Nc2ccc(-c3ccc(-c4nc5ccccc5[nH]4)s3)cc2)CC1`, the inhibition is -2.31%.
On the same count and under the same terms, with `CCC(C)c1ccc(NC(=O)Nc2ccc(Cn3ncc(N4CCCNCC4)c(Cl)c3=O)cc2)cc1` (stereo not given) the figure was 4.71%; with `O=C(Nc1nc(-c2cc(F)ccc2F)cs1)c1cncc(Br)c1`, 1.79%; with `OC1(c2ccccc2)CCN(Cc2cccc(-c3c[nH]c4nc(NC5CCCC5)ncc34)c2)C1` (stereo not given), 3.3%.
On the same count and under the same terms, as for `COc1ccc(CN(C)CC(O)COc2ccc(NC(=O)c3cccc4c(=O)c5cccc(OC)c5[nH]c34)cc2)cc1OC` (stereo not given), the figure is 3.04%; as for `Cc1ccc(-c2ccc(Cl)cc2Oc2cnc(N)nc2N)o1`, 2.44%; as for `c1csc(-c2ccc3c(c2)CC(NCc2c[nH]c4cnccc24)C3)c1` (stereo not given), 5.34%.
For the molecule `N=C(N)NN=CC(=O)Nc1ccc(Br)cc1`, the inhibition is -4.24%.
Take `O=C(CCOc1ccccc1)NCC1CCCO1` (stereo not given): the inhibition is -0.04%.
As for `Cc1cc(N[C@@H](CC(C)C)C(=O)NCCCOC(C)C)nc(NCCc2ccc(F)cc2)n1`, the inhibition was determined as 1.92%.
Same read-out and setting: as for `CC(C)Sc1ccc(Cl)cc1CON1C(=N)N=C(N)NC1(C)C`, the figure is 2.18%.
On the same count and under the same terms, with `CC(C)c1ccc(NC(=O)c2cccc(CN3CCCN(Cc4cccc(C#N)c4)CC3)c2)cc1` the figure was 6.93%; with `Cc1cc(N[C@@H](Cc2ccccc2)C(=O)Nc2ccccc2)nc(NCCc2ccccc2)n1`, 5.68%; with `Cc1ccc(O)c(CN2CCCC(COC(c3ccc(F)cc3)c3ccc(F)cc3)C2)c1` (stereo not given), -0.35%.
With `CC(CN(C)C)C(=O)Nc1cccc(-c2ccc(-c3nc4ccccc4[nH]3)s2)c1` (stereo not given), the inhibition came out at 9.45%.
As to `COc1ccc2ccccc2c1C=NN=c1cc(C)[nH]c2cc(C(F)(F)F)ccc12`, the inhibition amounted to 8.24%.
Same read-out and setting: as for `CC1CCCCC1N(C)C1CCN(CCCNC(=O)C=Cc2ccc(Cl)cc2Cl)CC1` (stereo not given), the figure is -1.99%; as for `Cc1nc(C)c(-c2ccc(Oc3ccc(OC(F)(F)F)cc3)cc2)c(O)c1I`, 0.69%; as for `CCCCCOc1ccc(C(=NC)N(CCCCC)CCCCC)c2ccccc12`, 10.9%.
On to `O=C(Nc1ccc(-c2csc(-c3nc4ccccc4[nH]3)c2)cc1)Nc1ccc(Cl)c(Cl)c1`, for which the inhibition was 1.35%.
On the same count and under the same terms, as for `N=C(N)NN=Cc1cc([N+](=O)[O-])ccc1Sc1ccccc1CO`, the figure is 1.61%; as for `N#Cc1ccc2c(c1)CN(CCCCNC(=O)c1ccc(-c3ccccc3)cc1)CC2`, 3.16%; as for `NS(=O)(=O)c1cccc(Br)c1`, 0.12%.
As to `Cc1cccc(CC2CC(=O)N(c3ccc([N+](=O)[O-])cc3)C2=O)c1` (stereo not given), the inhibition was 7.62%.
The same measure, in the same setting: as for `Fc1ccc(Nc2ccnc3cc(-c4ccc(CNCCN5CCOCC5)o4)ccc23)c(Cl)c1`, the figure is 2.02%.
Still for that read-out and setting: with `CC1(C)CCCC(=Cc2ccc(Br)cc2)C1(O)Cn1ccnc1` (stereo not given) the figure was 20.9%; with `O=C(/C=C/c1ccc(Cl)c(Cl)c1)NCCCCN1CCC(c2c[nH]c3ccccc23)CC1`, 0.39%; with `CC(C)C1=C[C@H]2C[C@]3(C4OCCO4)[C@@H]4CC[C@@H](C)[C@H]4C[C@@]2(COCc2cccc(C#N)c2)[C@]13C(=O)OC(c1ccccc1)c1ccccc1`, 3.24%.
With `CC(C)Cn1c(Sc2ccc(C#N)c([N+](=O)[O-])c2)nnc1-c1cccs1`, the inhibition is 3.14%.
On the same count and under the same terms, with `CO/C(=C\C=C\c1cc2cc(Cl)c(Cl)cc2[nH]1)C(=O)NCCCN1CCN(C2CCCCC2)CC1` the figure was 5.7%; with `COc1cccc(NC(=O)NC2CCN(c3ccnc(Nc4cc(OC)c(OC)c(OC)c4)n3)C2)c1` (stereo not given), -1.6%; with `Cc1cccc(/C=C/C(=O)NC2CCC(N3CCC(c4ccccc4C)CC3)CC2)c1` (stereo not given), -2.79%.
With `O=C(Nc1ccc(-c2cccc(-c3nc4cc(F)ccc4[nH]3)c2)cc1)c1ccncc1`, the inhibition turned out to be 14.2%.
The same measure, in the same setting: with `CCc1ccc(CN2CCC(CNC(=O)c3cc(-c4ccccc4F)cs3)C2)cc1` (stereo not given) the figure was -3.47%.
As to `CCn1c2ccccc2c2cc(Cc3cnc(N)nc3N)ccc21`, the inhibition was 8.51%.
